Assay outcomes deposited in PubChem BioAssay by several laboratories.
This is a sample that favours compounds with a hit; in the whole collection about 1.7% have one here.
CHT allo act: human CHT allosteric activation; 310,000 compounds, 0.49% hits; B-score at 10 µM; CHT-expressing cells, membrane potential dye, choline EC20; stronger effect = higher value; LV-AA mutant CHT in HEK293 cells; Q9GZV3;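 active = initial fluorescence not abnormally high and integrated response B-score, plate-corrected, over 3 SD above library mean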
Target sequence (Q9GZV3 whole entry, looked up): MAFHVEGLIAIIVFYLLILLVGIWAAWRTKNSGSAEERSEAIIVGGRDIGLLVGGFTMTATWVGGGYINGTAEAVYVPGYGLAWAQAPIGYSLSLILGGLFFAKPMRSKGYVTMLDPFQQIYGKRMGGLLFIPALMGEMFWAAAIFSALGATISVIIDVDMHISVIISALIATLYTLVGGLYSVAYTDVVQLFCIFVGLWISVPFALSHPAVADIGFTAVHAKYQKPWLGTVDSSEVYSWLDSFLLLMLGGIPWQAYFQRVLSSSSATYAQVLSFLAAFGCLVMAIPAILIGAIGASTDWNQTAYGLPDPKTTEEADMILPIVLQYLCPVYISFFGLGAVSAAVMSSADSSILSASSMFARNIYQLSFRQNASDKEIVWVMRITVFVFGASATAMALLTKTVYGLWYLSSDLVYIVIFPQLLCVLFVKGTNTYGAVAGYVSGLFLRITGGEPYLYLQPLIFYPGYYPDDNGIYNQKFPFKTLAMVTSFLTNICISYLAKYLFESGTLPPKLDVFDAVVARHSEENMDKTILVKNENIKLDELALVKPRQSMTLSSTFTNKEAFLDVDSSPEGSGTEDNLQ
TAG inh: reduces triacylglycerol accumulation in H9c2 cells. 230,000 compounds, 0.66% hits. inhibition, % at 12.5 µM. Nile Red lipid (TAG) fluorescence; cells loaded with 200 µM oleic acid. AID 651582;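 active = pattern-corrected inhibition of lipid staining of at least 50% with the nuclear-stain viability signal not falling by more than 50%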;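 also: 0% = DMSO wells and 100% = triacsin C control wells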
CHT inh: human CHT choline transport inhibition. AID 488975. 310,000 compounds, 0.86% hits. Q9GZV3. B-score at 10 µM. CHT-expressing cells, membrane potential dye, choline response; stronger effect = lower value;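 active = B-score over 3 SD under the library average, and starting fluorescence ratio not unusually high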;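 also: choline stimulus applied at its EC90 after an EC20 pre-addition; B-score computed on integrated fluorescence ratio after choline addition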
beta cell repl: MIN6 beta-cell proliferation induction; proliferation, % at 10 µM; AID 2380; MIN6 cells proliferation, ATPlite luminescence, 48 h; cells starved in 0.2% serum; 100% = growth in 10% serum; 330,000 compounds, 0.29% hits;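 active = compounds whose signal lies at least 3.5 SD above the mean of all wells on their plate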;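 also: 0% = DMSO-treated cells in low-serum medium and 100% = 10% serum control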
CHT act confirm: confirmation of human choline transporter (CHT) activators; shares compounds with CHT allo act; CHT-expressing cells, membrane potential dye fluorescence (FDSS); % of choline EC20–EC90 response window; HEK293 expressing CHT LV-AA mutant; choline added at its EC20; 2,500 compounds, 91% hits; AID 504833; activation, % at 10 µM;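 active = primary screen active, with duplicate mean activation above negative control mean plus 3 SD, cut at about 11% in these data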
HEK293 MP dye: counter-screen for CHT activators: effect in parental HEK293 cells; shares compounds with CHT allo act; membrane potential dye fluorescence (FDSS); measured after EC20 choline addition; ratio readout change at 10 µM, hits read low; 2,500 compounds, 62% hits;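 active = duplicate-averaged ratio beyond 3 SD from buffer wells, up or down, though filed actives are nearly all decreases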
The depositor's hits bear a star; i = inactive; / = not tested or not shown.

SMILES	CHT allo act	TAG inh	CHT inh	beta cell repl	CHT act confirm	HEK293 MP dye
COc1cc(OC)c(-c2nc3cnccc3n2C)cc1OC	6.59*	/	i	0.0	54.6*	-53.3*
C=CCn1c[n+](CC(=O)c2ccc(Br)s2)c2ccccc21	i	/	i	2.7	45.2*	-27.2*
COc1ccc(-c2c[n+](CC(=O)c3cccs3)c3n2CCC3)cc1	i	17.6	i	-1.3	44.2*	-30.8*
O=C(NC1C2CC3CC(C2)CC1C3)c1ccc(Br)o1 (centres undefined)	i	/	i	0.7	/	/
CCCC[C@H]1COCCS(=O)(=O)N1Cc1ccccc1F	i	-11.8	i	-4.5	/	/
CCSc1ccc2cc(OC)ccc2[n+]1CC	6.26*	/	i	-3.1	40.0*	-54.3*
COc1ccc(-c2c3c(=O)n(C)c(=O)n(C)c3cn2C2CCCCC2)cc1	6.85*	/	i	-0.7	23.2*	i
CC(C)c1ccc(/C=C/C2=NNC(=O)CC2)cc1	i	23.9	i	-2.0	/	/
CCN(CC)C(=O)C(=O)N/N=C/c1ccc(C(=O)OC)cc1	i	/	i	-1.0	/	/
O=C(Cn1cnc2c(NC(=O)OCc3ccccc3)ncnc21)NCCN1CCOCC1	/	-7.6	/	8.3	/	/
O=C(Nc1nc2ccccc2n1CCN1CCCCC1)c1ccco1	8.06*	11.8	i	-1.1	28.9*	-41.4*
CC(CC12CC3CC(CC(C3)C1)C2)NCc1ccccc1O (centres undefined)	i	/	i	-5.5	4.7	i
CCOC(=O)N1CCC(N2Cc3cccc(C(=O)NCC4CCN(CC(C)C)C4)c3C2=O)CC1 (centres undefined)	6.28*	26.7	i	-3.9	52.5*	-33.7*
COC(=O)c1ccc(NC(=O)CN2C(=O)CC(C)S(=O)(=O)c3ccccc32)cc1 (centres undefined)	i	/	i	3.6	/	/
NC(N)=NC(=O)c1nc(Cl)c(N2CCCCCC2)nc1N	i	14.3	i	-6.0	41.9*	-21.9*
CC(NCc1ccccc1O)c1ccccc1 (centres undefined)	i	5.4	i	3.3	/	/
CCN1CCN(c2cc(C)c3cc(NC(=S)N4CCN(c5ccccc5)CC4)ccc3n2)CC1	i	19.9	i	-5.8	/	/
Cc1cc2ncn(-c3ncnc4scc(-c5ccccc5)c34)c2cc1C	8.41*	/	i	1.1	20.6*	i
CCOC(=O)c1cc2c(=O)n3ccccc3nc2n(Cc2ccco2)c1=NC(=O)c1ccccc1OCC	i	13.7	i	-5.4	/	/
CC[n+]1c(/C=C/Nc2ccccc2)sc2ccccc21	i	-54.7	i	-3.6	46.1*	-50.8*
COC(=O)c1c(NC(NC(=O)c2ccccc2)(C(F)(F)F)C(F)(F)F)sc2c1CCN(C)C2	7.19*	/	i	0.0	69.5*	-58.6*
CCN(C(=O)COC(=O)c1cccc(-n2cnnn2)c1)C1CCCCC1	i	9.2	i	1.6	/	/
Clc1c(-c2nnc3n2CCC3)sc2ccccc12	i	-7.9	i	-5.1	/	/
CN1CCN(S(=O)(=O)c2ccc(NC(=O)c3ccc(F)cc3)cc2)CC1	i	9.6	i	-2.1	/	/
Cc1cc(N2CCOCC2)c2c(N)c(C)cc(C)c2n1	12.2*	-2.4	i	3.7	58.3*	-77.6*
C=CCOc1ccc(Br)cc1CNCCCN1CCOCC1	i	/	i	-2.5	29.0*	i
Cc1ccc(N2C(=O)C3CC(c4ccccc4)=C4C5C=CC(C6C(=O)N(c7ccc(C)cc7)C(=O)C56)C4C3C2=O)cc1 (centres undefined)	i	/	i	-2.0	/	/
O=c1c2ccccc2n(CC(O)CN2CCOCC2)c2ccccc12 (centres undefined)	i	/	i	-3.7	11.0*	i
NC(=O)C[n+]1cccc2ccccc21	i	/	i	-2.1	/	/
